# Measured values published in PubChem BioAssay (NCI).
# About 83,000 compounds went through this panel and 20% of them were active in at least one assay; those are over-represented in the sample as a whole.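 Testing used 96-well plates and a 48-hour single-concentration exposure. Example: -40 means 40% of the starting cells died.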 Values without a mark were called inactive. Calls of active or inactive are those of the source. Rule for the calls: active = growth percent below 10; inactive = the rest.
# Assays:
# Test in all cases: NCI-60 one-dose screen, 48 h (100 = growth as untreated, 0 = no growth, -100 = all killed)
# Settings in all cases: 10 µM unless noted
# DU-145 prostate = tested on: DU-145 prostate
# K-562 leukemia = tested on: K-562 leukemia
# MALME-3M melanoma = tested on: MALME-3M melanoma
# MDA-MB-231 breast = tested on: MDA-MB-231 breast
# RXF 393 renal = tested on: RXF 393 renal
# SF-268 CNS = tested on: SF-268 CNS
# SF-295 CNS = tested on: SF-295 CNS
# SF-539 CNS = tested on: SF-539 CNS
# UACC-257 melanoma = tested on: UACC-257 melanoma
# M14 melanoma = tested on: M14 melanoma
# HCT-15 colon = tested on: HCT-15 colon
# HT29 colon = tested on: HT29 colon
# SNB-75 CNS = tested on: SNB-75 CNS
# SNB-19 CNS = tested on: SNB-19 CNS
# U251 CNS = tested on: U251 CNS
# PC-3 prostate = tested on: PC-3 prostate
# SK-MEL-5 melanoma = tested on: SK-MEL-5 melanoma
# UACC-62 melanoma = tested on: UACC-62 melanoma
# LOX IMVI melanoma = tested on: LOX IMVI melanoma
# SK-MEL-28 melanoma = tested on: SK-MEL-28 melanoma
SMILES,growth (DU-145 prostate),growth (K-562 leukemia),growth (MALME-3M melanoma),growth (MDA-MB-231 breast),growth (RXF 393 renal),growth (SF-268 CNS),growth (SF-295 CNS),growth (SF-539 CNS),growth (UACC-257 melanoma),growth (M14 melanoma),growth (HCT-15 colon),growth (HT29 colon),growth (SNB-75 CNS),growth (SNB-19 CNS) [%],growth (U251 CNS),growth (PC-3 prostate),growth (SK-MEL-5 melanoma),growth (UACC-62 melanoma),growth (LOX IMVI melanoma),growth (SK-MEL-28 melanoma)
Cc1cc(NCc2cc(Nc3ccnc4cc(Cl)ccc34)ccc2F)nc(N2CCSCC2)n1,23.6%,-24.9% (active),-30.7% (active),-8.18% (active),-5.98% (active),38.8%,-57.3% (active),-72.2% (active),17.6%,-51.6% (active),1.94% (active),-27.3% (active),-31.7% (active),42.9,-71.4% (active),26.6%,-13.8% (active),-54.4% (active),-89.2% (active),-64.3% (active)
CCc1ccccc1-n1c(-c2ccc(Cl)cc2)cc(-c2ccc(OC)cc2)c(C#N)c1=O,94.6%,101%,148%,92.7%,97.5%,93.4%,93.2%,102%,112%,93.4%,99.6%,103%,93%,105,114%,84.1%,101%,89.1%,89.6%,109%
O=C(Nc1ccc(Cl)cc1)Nc1ccc(Cl)c(C(F)(F)F)c1,20.2%,-10.2% (active),-30.7% (active),-4.47% (active),33.6%,21.3%,-28.2% (active),4.38% (active),2.84% (active),11.8%,8.11% (active),18.9%,41.3%,13,4.41% (active),-8.98% (active),-13.3% (active),23.9%,3.49% (active),19.1%
Cc1nn(-c2ccccc2)c2nc3c(c(-c4ccc(Cl)cc4)c12)CNC1(CCSCC1)N3,110%,93.1%,96.5%,96.9%,88.8%,101%,103%,110%,107%,94.1%,101%,101%,78.6%,106,95.8%,87%,99.1%,102%,97.7%,104%
Cn1c(=O)c2[nH]c(NN)nc2n(C)c1=O,123%,100%,135%,116%,123%,108%,108%,111%,119%,102%,97.2%,105%,89.6%,110,105%,101%,105%,114%,101%,103%
Cc1ccc(Cl)cc1NC(=O)c1cc2ccccc2cc1O,7.76% (active),-33.7% (active),-32.6% (active),-56.8% (active),-15.6% (active),9.58% (active),-9.44% (active),-0.708% (active),-7.13% (active),2.88% (active),8.41% (active),7.43% (active),-14.3% (active),22.8,2.92% (active),-12.6% (active),-74.4% (active),-11.5% (active),3.41% (active),9.98% (active)
CCCCn1c(=O)c2c(nc3n2CCCN3CCc2ccc(OCC(=O)NCCN(CC)CC)cc2)n(CCCC)c1=O,66.1%,-6.6% (active),-52.9% (active),14.4%,47.2%,63.2%,-22.3% (active),54.7%,-39% (active),-79.2% (active),1.38% (active),5.96% (active),44.6%,65.3,24.6%,47.7%,28.3%,20.7%,11%,-36.4% (active)
CCN(CC)CCCNc1ccc(Nc2ccc(OC)cc2)cc1,90.7%,34.1%,104%,34.6%,90.5%,77.5%,120%,98.6%,87.4%,94.7%,105%,67.5%,80%,102,79.8%,55.3%,91.2%,95.8%,86.4%,101%
Cc1ccc(S(=O)(=O)NCC[C@@H]2C[C@H]2c2cc3ccccc3s2)cc1,101%,85.1%,99.8%,92.5%,103%,93.3%,103%,98.3%,108%,108%,101%,107%,82.7%,95.6,98.6%,99.8%,102%,68.1%,96.7%,105%
CCN1CCN(c2nc(C)cc(NCc3cc(Nc4ccnc5cc(Cl)ccc45)ccc3F)n2)CC1,38%,-38.3% (active),-69% (active),-31.1% (active),-10.8% (active),16.6%,-55% (active),-81% (active),-57.7% (active),-83.7% (active),-24.2% (active),-12.6% (active),-34.7% (active),34.7,-27.2% (active),19.5%,-96.4% (active),-49.8% (active),-81.5% (active),-80.3% (active)
C=C1C(=O)O[C@H]2[C@H]1CC/C(COC(=O)C(=O)c1c[nH]c3ccccc13)=C\CC[C@@]1(C)O[C@@H]21,-31.4% (active),-4.12% (active),-63.1% (active),-56.8% (active),-89.1% (active),-46.3% (active),56.6%,-65.3% (active),-69.3% (active),-57.2% (active),-42.9% (active),-55.3% (active),-55% (active),30.3,-82.3% (active),-66.8% (active),-89.6% (active),-82.2% (active),-81.1% (active),-54% (active)
Cc1ccc(-c2cc3c(cc2O)C2CCCCC2(N2CCOCC2)O3)cc1 (stereo not given),106%,89.1%,101%,114%,90.6%,97.2%,103%,105%,102%,92.5%,101%,105%,75.4%,98.7,98.6%,75.3%,99.1%,71.2%,87.1%,111%
COc1ccc(NC(=O)CSc2nc(C)c(C(C)=O)n2-c2ccc([N+](=O)[O-])cc2)cc1,113%,96.6%,91.3%,80.3%,84.9%,108%,89%,102%,98.4%,94.9%,85.7%,90.8%,90%,85.9,93.8%,85.3%,91.5%,73.1%,89.7%,89.8%
C#CCOc1nc(C)cc(C)c1C#N,104%,100%,99%,94.5%,106%,99.6%,104%,97.9%,103%,98.1%,96%,107%,79.6%,96.2,98.1%,140%,98.9%,93.5%,97.4%,111%
CC(CCc1ccc(Cl)c(Cl)c1)NCc1ccc(C(C)(C)C)cc1 (stereo not given),101%,25.2%,97.6%,72.9%,89.6%,92.9%,112%,96.8%,64.5%,86.1%,77.3%,39.6%,70.6%,92.5,70.6%,77.5%,92.8%,89.9%,79.8%,91.9%
